Measured values: the supplement of paper PMC11732987, “Enantioselective OTUD7B fragment discovery through chemoproteomics screening and high-throughput optimisation” (Communications Chemistry, 2025)

Experiments:
Assay in all cases: log2 ratio of Biotin-Ahx-Ub-VS probe labelling (fragment/DMSO); higher = less target engagement (more negative = stronger competition), active = hit call of the paper (q ≤ 0.05, log2 ratio ≤ -1)
Details in all cases: compound concentration: 200 uM; treatment time: 3 h
USP34 = USP34 (UniProt Q70CQ2)
Chain of USP34 (Q70CQ2 whole entry, the tested form may be a part): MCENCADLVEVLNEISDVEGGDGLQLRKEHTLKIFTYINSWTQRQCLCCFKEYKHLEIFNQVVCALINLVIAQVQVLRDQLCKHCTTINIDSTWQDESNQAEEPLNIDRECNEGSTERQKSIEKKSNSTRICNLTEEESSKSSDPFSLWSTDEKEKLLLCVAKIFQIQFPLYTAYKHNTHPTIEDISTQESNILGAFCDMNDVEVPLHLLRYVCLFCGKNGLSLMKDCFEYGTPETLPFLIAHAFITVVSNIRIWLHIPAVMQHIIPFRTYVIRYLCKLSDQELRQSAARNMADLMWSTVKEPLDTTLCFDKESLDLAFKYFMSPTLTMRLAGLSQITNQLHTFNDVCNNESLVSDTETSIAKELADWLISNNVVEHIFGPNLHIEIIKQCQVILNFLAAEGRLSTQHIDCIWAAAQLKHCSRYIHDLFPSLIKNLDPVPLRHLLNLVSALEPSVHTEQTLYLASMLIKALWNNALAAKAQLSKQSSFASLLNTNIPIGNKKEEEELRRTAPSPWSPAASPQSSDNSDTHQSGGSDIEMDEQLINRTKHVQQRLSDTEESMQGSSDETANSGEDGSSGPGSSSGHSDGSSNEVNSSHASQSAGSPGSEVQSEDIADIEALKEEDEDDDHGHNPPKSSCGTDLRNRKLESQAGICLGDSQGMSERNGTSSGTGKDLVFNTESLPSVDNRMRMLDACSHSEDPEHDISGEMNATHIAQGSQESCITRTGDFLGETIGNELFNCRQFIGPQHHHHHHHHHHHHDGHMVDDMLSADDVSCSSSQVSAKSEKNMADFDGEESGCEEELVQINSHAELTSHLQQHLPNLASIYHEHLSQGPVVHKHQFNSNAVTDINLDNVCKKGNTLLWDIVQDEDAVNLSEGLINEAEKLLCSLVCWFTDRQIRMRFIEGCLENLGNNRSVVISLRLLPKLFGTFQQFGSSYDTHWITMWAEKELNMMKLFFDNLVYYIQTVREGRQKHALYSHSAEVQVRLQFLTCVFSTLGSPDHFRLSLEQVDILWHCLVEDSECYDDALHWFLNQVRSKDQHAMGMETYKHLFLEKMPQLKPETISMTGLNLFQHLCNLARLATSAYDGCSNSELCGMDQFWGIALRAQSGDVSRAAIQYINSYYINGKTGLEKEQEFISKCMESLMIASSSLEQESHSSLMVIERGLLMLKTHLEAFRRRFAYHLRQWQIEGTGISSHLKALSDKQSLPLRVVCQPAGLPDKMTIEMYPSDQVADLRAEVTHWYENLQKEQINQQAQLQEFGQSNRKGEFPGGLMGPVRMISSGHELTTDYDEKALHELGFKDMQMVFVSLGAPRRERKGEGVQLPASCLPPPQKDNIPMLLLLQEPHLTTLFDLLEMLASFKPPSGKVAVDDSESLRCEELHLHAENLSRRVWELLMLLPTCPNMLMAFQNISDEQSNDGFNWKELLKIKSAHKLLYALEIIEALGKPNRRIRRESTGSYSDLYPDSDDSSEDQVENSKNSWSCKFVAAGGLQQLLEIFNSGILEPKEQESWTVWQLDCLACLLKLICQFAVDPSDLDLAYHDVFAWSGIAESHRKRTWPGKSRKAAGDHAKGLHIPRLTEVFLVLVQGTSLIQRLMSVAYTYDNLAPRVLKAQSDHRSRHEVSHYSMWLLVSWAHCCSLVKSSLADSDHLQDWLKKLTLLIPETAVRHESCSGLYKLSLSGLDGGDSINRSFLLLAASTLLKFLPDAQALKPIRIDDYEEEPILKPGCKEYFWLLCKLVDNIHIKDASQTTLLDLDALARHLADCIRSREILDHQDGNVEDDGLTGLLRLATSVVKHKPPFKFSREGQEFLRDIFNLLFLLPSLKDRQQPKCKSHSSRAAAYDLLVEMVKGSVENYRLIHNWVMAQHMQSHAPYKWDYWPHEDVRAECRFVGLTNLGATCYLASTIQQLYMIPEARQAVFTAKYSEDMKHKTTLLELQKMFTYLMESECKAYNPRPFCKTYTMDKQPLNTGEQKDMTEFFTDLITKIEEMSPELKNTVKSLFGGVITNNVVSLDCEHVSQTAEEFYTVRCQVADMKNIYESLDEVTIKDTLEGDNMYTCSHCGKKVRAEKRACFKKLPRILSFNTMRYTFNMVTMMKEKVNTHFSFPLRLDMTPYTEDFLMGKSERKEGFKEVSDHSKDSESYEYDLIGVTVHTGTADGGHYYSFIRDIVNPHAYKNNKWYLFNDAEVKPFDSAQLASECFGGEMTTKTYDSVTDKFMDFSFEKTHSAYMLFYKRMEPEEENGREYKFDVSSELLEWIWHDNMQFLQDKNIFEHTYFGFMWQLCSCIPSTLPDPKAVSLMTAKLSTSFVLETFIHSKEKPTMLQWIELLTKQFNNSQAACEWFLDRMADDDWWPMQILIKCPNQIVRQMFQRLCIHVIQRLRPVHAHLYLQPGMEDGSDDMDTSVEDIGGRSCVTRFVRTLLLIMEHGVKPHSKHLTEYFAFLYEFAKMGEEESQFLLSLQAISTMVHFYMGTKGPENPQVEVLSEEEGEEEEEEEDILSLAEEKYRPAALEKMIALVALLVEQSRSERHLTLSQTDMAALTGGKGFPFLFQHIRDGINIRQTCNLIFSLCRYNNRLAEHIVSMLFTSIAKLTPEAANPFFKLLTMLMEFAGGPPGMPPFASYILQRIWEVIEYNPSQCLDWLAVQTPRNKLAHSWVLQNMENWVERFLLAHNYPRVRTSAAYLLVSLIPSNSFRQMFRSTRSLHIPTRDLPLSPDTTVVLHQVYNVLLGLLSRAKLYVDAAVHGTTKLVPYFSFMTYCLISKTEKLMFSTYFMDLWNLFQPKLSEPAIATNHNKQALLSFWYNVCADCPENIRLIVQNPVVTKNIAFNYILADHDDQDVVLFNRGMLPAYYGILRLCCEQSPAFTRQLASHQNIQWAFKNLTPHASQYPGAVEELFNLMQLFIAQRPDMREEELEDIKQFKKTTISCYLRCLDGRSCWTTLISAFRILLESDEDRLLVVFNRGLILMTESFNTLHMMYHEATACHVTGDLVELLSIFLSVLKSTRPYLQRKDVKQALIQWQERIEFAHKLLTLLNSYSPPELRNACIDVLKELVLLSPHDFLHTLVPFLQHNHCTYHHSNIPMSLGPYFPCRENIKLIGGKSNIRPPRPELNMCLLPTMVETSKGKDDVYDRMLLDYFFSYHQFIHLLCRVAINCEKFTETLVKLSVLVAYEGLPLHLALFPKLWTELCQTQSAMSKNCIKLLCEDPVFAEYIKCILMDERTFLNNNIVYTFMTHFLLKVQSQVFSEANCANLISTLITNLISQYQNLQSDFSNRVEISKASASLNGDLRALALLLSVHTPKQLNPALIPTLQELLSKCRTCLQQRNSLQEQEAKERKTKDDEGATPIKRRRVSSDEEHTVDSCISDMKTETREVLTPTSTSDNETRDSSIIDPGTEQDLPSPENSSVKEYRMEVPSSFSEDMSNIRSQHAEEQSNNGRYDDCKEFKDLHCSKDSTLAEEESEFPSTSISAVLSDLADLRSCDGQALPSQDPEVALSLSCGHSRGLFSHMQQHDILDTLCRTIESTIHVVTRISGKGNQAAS
Summary of the method: (§1)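 Fragment (200 µM) or vehicle was incubated for 3 h with triplicate HEK293T lysate samples of 495 µg, which were then treated with Biotin-Ahx-Ub-VS at 0.5 µM final for 1 h. Labelled DUBs were enriched on NeutrAvidin, digested with LysC and trypsin, and analysed by diaPASEF LC-MS/MS. Values are average log2 fragment/vehicle ratios from an unpaired t-test on global-median-normalised Spectronaut label-free quantities, using proteins with ≥2 unique peptides.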

USP36 = molecular target: T1, USP36 (UniProt Q9P275)
T1 sequence (whole entry): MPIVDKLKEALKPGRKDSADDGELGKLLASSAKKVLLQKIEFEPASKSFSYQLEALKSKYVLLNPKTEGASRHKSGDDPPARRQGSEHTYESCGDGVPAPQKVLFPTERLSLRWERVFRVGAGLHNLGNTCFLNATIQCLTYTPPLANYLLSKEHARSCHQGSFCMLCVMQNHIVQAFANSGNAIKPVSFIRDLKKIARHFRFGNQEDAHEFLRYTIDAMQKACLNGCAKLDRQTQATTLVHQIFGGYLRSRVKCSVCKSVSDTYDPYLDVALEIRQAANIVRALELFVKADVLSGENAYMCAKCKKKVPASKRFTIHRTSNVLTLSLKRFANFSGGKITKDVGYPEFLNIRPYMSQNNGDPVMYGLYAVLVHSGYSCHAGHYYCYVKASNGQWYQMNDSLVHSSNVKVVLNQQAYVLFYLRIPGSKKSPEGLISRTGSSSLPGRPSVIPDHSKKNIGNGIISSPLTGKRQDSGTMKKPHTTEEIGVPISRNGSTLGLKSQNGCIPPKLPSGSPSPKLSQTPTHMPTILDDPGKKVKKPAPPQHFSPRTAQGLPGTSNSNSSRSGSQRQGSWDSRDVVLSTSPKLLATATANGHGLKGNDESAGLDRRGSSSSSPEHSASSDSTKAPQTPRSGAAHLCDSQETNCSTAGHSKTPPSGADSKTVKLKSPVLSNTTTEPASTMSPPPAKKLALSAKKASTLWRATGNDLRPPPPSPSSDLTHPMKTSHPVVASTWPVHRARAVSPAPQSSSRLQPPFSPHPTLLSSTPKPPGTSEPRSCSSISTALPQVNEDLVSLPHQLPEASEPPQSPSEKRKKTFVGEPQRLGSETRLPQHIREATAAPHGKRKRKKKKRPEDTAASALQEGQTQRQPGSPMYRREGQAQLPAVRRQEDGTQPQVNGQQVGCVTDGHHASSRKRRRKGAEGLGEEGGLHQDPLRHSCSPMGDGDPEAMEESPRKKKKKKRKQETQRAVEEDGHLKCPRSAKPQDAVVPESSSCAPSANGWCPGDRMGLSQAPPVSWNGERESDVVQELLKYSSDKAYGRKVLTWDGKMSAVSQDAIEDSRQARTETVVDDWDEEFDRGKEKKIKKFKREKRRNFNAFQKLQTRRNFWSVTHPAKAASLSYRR
Summary of the method: as §1

USP38 = molecular target: T2, USP38 (UniProt Q8NB14)
T2 sequence (whole entry): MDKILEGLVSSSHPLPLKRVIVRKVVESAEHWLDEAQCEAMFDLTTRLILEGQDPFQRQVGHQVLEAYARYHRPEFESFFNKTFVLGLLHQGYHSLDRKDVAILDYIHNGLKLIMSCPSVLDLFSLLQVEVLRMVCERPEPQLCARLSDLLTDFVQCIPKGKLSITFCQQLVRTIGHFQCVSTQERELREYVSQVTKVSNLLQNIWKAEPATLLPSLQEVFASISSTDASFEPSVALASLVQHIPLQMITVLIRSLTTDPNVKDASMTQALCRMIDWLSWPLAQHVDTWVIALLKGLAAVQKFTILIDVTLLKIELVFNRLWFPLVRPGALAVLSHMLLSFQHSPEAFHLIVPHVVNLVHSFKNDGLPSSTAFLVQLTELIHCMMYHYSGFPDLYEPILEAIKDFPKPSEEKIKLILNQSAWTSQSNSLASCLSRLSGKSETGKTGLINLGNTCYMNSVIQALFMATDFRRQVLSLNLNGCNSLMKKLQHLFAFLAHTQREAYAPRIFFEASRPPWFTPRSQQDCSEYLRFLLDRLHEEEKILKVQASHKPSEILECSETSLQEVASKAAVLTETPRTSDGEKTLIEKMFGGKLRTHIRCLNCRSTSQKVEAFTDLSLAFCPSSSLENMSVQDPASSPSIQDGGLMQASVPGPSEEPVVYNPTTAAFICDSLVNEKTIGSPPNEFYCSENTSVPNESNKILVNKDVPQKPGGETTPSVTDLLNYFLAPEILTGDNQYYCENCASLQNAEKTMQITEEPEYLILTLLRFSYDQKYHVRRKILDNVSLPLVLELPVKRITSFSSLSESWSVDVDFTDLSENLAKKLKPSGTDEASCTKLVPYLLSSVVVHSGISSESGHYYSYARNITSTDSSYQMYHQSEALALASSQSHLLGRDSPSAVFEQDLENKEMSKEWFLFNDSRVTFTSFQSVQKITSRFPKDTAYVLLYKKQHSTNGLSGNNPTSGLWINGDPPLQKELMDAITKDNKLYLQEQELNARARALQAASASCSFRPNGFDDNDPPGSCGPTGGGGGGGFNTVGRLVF
Summary of the method: as §1

USP39 = molecular target: T3, USP39 (UniProt Q53GS9)
T3 sequence (whole entry): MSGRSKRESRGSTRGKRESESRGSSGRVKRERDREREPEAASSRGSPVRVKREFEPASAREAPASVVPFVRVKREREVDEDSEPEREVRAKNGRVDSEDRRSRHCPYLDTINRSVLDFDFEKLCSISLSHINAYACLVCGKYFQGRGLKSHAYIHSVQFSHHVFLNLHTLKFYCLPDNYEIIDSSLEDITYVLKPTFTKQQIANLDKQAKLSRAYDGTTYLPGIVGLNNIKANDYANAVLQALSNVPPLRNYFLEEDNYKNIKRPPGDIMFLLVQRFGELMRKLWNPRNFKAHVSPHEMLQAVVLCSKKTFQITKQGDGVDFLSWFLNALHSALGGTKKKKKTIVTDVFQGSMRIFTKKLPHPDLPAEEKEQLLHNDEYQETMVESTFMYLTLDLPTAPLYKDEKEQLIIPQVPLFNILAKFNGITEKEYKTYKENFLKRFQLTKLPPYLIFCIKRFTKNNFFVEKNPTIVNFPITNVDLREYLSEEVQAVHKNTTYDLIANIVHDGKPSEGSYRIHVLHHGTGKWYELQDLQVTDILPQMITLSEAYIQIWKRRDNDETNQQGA
Summary of the method: as §1

USP4 = molecular target: T4, USP4 (UniProt Q13107)
T4 sequence (whole entry): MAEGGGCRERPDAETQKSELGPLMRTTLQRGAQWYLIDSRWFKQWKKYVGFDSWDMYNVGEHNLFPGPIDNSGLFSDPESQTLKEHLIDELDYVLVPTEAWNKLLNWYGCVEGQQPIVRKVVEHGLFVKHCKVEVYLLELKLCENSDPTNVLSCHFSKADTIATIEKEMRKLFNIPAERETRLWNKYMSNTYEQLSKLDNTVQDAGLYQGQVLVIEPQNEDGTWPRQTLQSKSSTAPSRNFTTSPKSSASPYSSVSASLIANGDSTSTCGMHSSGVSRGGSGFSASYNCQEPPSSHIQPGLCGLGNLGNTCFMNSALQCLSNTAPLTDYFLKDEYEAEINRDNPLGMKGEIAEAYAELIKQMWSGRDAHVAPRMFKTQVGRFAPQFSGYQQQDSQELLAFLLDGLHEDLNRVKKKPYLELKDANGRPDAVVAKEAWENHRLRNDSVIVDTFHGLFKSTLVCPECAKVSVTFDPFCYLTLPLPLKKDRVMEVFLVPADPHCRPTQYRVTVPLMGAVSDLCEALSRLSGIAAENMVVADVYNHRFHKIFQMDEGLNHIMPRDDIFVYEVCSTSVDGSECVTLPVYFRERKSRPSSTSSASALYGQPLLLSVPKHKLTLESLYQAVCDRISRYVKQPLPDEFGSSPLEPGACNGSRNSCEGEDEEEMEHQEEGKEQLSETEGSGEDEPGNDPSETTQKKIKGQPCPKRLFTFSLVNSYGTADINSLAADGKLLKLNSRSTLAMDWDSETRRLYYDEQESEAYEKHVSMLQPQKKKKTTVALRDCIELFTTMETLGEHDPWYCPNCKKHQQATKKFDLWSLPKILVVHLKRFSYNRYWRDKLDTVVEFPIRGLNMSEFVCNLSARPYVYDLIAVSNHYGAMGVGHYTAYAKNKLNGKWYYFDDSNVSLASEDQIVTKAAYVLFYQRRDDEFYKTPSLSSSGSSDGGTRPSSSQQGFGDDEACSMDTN
Summary of the method: as §1

Measured: log2 ratio of Biotin-Ahx-Ub-VS probe labelling

O=C(CCl)N1CCC(C(O)c2ccc(F)cc2)CC1 (stereo not given)
inactive: USP34 -0.0791 | USP36 0.299 | USP38 0.282 | USP39 0.453 | USP4 0.032
